Measured values as given in PubChem BioAssay AID540253 (National Center for Advancing Translational Sciences (NCATS), 2011).
Hit rate of the full screen: of about 340,000 compounds, about 240 (0.071%) were called active. The sample holds actives, similar compounds and a random draw of the others, so the mix is not that of the screen. Unmarked numbers belong to inactive results. The call rests on the fitted dose curve.

target: Snurportin-1 (Homo sapiens) + GTP-binding nuclear protein Ran (Homo sapiens) + Importin subunit beta-1 (Homo sapiens) (UniProt O95149+P62826+Q14974); assay: qHTS Assay for Inhibitors of RanGTP induced Rango (Ran-regulated importin-beta cargo) - Importin beta complex dissociation; settings: Biochemical FRET Rango-importin beta; series mostly up to 46.1 µM; activity change, negative = inhibition: at the top concentration; further: nearly all actives have a fitted effect of over 45% in size; on activity change, negative = inhibition: % of control where 0% means no effect
Excerpt: NIH Molecular Libraries Probe Production Centers Network [MLPCN] NIH Chemical Genomics Center [NCGC] MLPCN Grant: R03 MH090808-01A1 Assay Submitter (PI): Petr Kalab NCGC Assay Overview: The small GTPase Ran regulates transport of macromolecules between the nucleus and the cytoplasm (nuclear transport) and has important functions in mitotic spindle assembly, nuclear envelope (NE) formation and nuclear pore complex (NPC) assembly. RanGTP gradient is thought to promote spindle assembly by providing a spatial clue to microtubule nucleation and Aurora A activation. Because the localized release and binding of importin alpha cargos relays this spatial clue to SAFs, inhibitors of the Rango - importin beta complex can then be used in further understanding their role in cell cycle specifically in mitosis progression. […] Activation of Aurora A has been linked to different types of cancer and a number of Aurora kinase inhibitors are being developed as potential canter therapeutics; therefore, identified inhibitors of this complex could be developed into potential anti-mitotic probes for cancer treatment. Purified recombinant proteins Rango - importin beta and RanGTP-RCC1 stock premixes were provided by the assay submitter. The assay used a fluorescence resonance energy transfer (FRET) Rango biosensor that contains the IBB of human snurportin 1 flanked by yellow fluorescent protein (EYFP) at the amino terminus and cerulean CFP10 at the carboxy terminus. […] RanGTP binding to the complex (in the presence of RCC1) releases the Rango from the complex. The flexibility of the IBB in the freed Rango allows the donor - acceptor fluorophores to interact, resulting in a high FRET signal. Inhibitors will therefore be identified based on the ability to interfere with the FRET signal increase. DMSO treated and no RanGTP-RCC1 (buffer only) wells were used as negative and positive controls respectively. FRET readings were obtained at two time points. FRET reading prior to importin beta addition (pre-read) were used flag potential compound interference; FRET reading after importin beta addition (post-read) were used to identify inhibitors.
NCGC Assay Protocol Summary: Two and a half uL/well of Rango- importin beta premix solution (0.1 uM Rango, 0.25 uM importin beta, 1x PBS, 1mM DTT, 0.02% Tween-20, 0.1% BSA final concentrations) was dispensed into 1536-well assay plates (Greiner, solid black medium-binding plates) with Aurora Discovery BioRAPTR Flying Reagent Dispenser (FRD; Beckton-Dickenson). Compound solution (23 nL) was transferred to the assay plate using Kalypsys pin tool equipped with a 1536-pin tool and incubated at room temperature for 5 min followed by a FRET pre-read using the PerkinElmer Envision plate reader. Two and a half uL/well of RanGTP-RCC1 premix solution (0.6 uM Ran, 2mM GTP, 0.2 uM RCC1, 1x PBS, 1mM DTT, 0.02% Tween-20, 0.1% BSA final concentrations) were then added and incubated at room temperature giving a final reaction volume of 5uL. After 45min FRET post-read was obtained via the Envision plate reader using the same optics and settings as the pre-read (CFP/YFP optimized dual optical module D450/D505; excitation mirror CFP 430/24 nm; and emission filters CFP 486/10 nm and YFP 530/10 nm).
Potency means the concentration at half of the fitted maximal effect.

Question: With `O=C(O)C1C2C=CC(O2)C1C(=O)Nc1ccccn1` (stereo not given) as the compound, how does the “activity change, negative = inhibition” value read?
Answer: 1.27%

Question: How did the “activity change, negative = inhibition” value turn out when `CSc1ncnc2c1ncn2CC(=O)C1CCC2C3CCC4=CC(=O)CCC4(C)C3CCC12C` (stereo not given) was run?
Answer: -2%

Question: `Nc1ccc2c(c1)C(O)c1ccc(Cl)cc1-2` (stereo not given) was tested. Which “activity change, negative = inhibition” value did it give?
Answer: 12%

Question: Which “activity change, negative = inhibition” value does the source give for `C=CCN1C=C(C(=O)c2ccccc2)C(=O)CC1` here?
Answer: 1.6%

Question: For `CCOC(=O)C1(C)NC(c2ccco2)C2C(=O)N(c3ccccc3)C(=O)C21` (stereo not given), which “activity change, negative = inhibition” value is on record?
Answer: 1.12%

Question: With `CCCCC(=O)NC(c1ccc(OC)c(OC)c1)c1ccc2cccnc2c1O` (stereo not given) as the compound, how does the “activity change, negative = inhibition” value read?
Answer: 0.729%

Question: `Cc1ccc(S(=O)(=O)N2CCN(C(=O)c3cc(S(=O)(=O)N4CCOCC4)ccc3F)CC2)cc1` was tested. Which “activity change, negative = inhibition” value did it give?
Answer: 6.87%

Question: `CCOc1ccc(S(=O)(=O)N2CCN(C(=O)c3oc4ccccc4c3C)CC2)cc1` was tested. Which “activity change, negative = inhibition” value did it give?
Answer: 21%

Question: How did the “activity change, negative = inhibition” value turn out when `C(#CCN1CCOCC1)CCCN1CCOCC1` was run?
Answer: -7.44%

Question: Which “activity change, negative = inhibition” value does the source give for `COc1ccccc1C(=O)c1ccccc1C(=O)c1ccccc1` here?
Answer: 6.28%

Question: For `O=C(CCCCCN1C(=O)c2cccc3cccc(c23)C1=O)NCc1ccco1`, which “activity change, negative = inhibition” value is on record?
Answer: 4.95%

Question: With `Nc1ccc2c(c1)C(=Cc1cccnc1)c1ccccc1-2` as the compound, how does the “activity change, negative = inhibition” value read?
Answer: -0.303%

Question: Which “activity change, negative = inhibition” value does the source give for `CCOC(=O)N(Cc1ccccc1)C1CC1` here?
Answer: -14.1%

Question: Which Potency does the source give for `CCCCN=C1N/C(=C\c2ccco2)C(=O)N1c1ccccc1` here?
Answer: 14.6 µM [inconclusive] (active)

Question: Which “activity change, negative = inhibition” value does the source give for `CC1CN(Cc2ccco2)C(=S)N(c2ccccc2)C1=O` (stereo not given) here?
Answer: 0.667%

Question: How did the “activity change, negative = inhibition” value turn out when `CCOc1cc(C(=O)Nc2ccc(S(=O)(=O)Nc3cnc4ccccc4n3)cc2)cc(OCC)c1OCC` was run?
Answer: 32.9%

Question: With `Cc1ccc(-c2csc(C(C#N)=C(O)CN3CCN(C(=O)c4ccco4)CC3)n2)cc1` as the compound, how does the “activity change, negative = inhibition” value read?
Answer: 2.16%

Question: With `O=C1C(=O)N(c2ccccc2)C(c2ccccc2)C1c1ccccc1` (stereo not given) as the compound, how does the “activity change, negative = inhibition” value read?
Answer: -1.36%

Question: For `O=C(Cc1ccc([N+](=O)[O-])cc1)NCCc1ccc2c(c1)OCO2`, which “activity change, negative = inhibition” value is on record?
Answer: 12.1%

Question: With `COC(=O)c1ccc(CNC(=O)Cn2cc(C)c(=O)[nH]c2=O)cc1` as the compound, how does the “activity change, negative = inhibition” value read?
Answer: -5.5%

Question: With `Cc1ccc(OCCNC(=O)c2cccc(S(=O)(=O)N3CCN(Cc4ccccc4)CC3)c2)cc1` as the compound, how does the “activity change, negative = inhibition” value read?
Answer: 1.12%

Question: With `CC1(C)C(=O)CCC2(C)C1=CCC1C2C(=O)CC2(C)C1CCC2(O)C(=O)CO` (stereo not given) as the compound, how does the “activity change, negative = inhibition” value read?
Answer: 24.8%

Question: With `O=C(Cc1ccc(S(=O)(=O)N2CCOCC2)s1)Nc1ccc(Br)c(C(F)(F)F)c1` as the compound, how does the “activity change, negative = inhibition” value read?
Answer: -10.6%

Question: With `Cc1cc(OCCCC(=O)Nc2cc(S(=O)(=O)N3CCOCC3)ccc2N2CCOCC2)ccc1Cl` as the compound, how does the “activity change, negative = inhibition” value read?
Answer: 0.551%

Question: For `O=C(c1cccc(S(=O)(=O)N2CCCCCC2)c1)N1CCN(Cc2ccccc2)CC1`, which “activity change, negative = inhibition” value is on record?
Answer: 0.329%

Question: Which “activity change, negative = inhibition” value does the source give for `CN(CCc1ccccc1)C(=O)c1cccc(NC(=O)Cc2cccc(NC(=O)C3CCCN(C(=O)CCc4ccccc4)C3)c2)c1` (stereo not given) here?
Answer: -6.42%

Question: For `CCCN(C(=O)COC(=O)CNS(=O)(=O)c1ccc(NC(C)=O)cc1)C1CCS(=O)(=O)C1` (stereo not given), which “activity change, negative = inhibition” value is on record?
Answer: -7.66%

Question: Which “activity change, negative = inhibition” value does the source give for `CN(C(=O)c1cccc(NC(=O)Cc2ccc(NC(=O)C3CCCN(C(=O)C4CCCC4)C3)cc2)c1)C1CCC1` (stereo not given) here?
Answer: 4.82%

Question: With `CC(=O)CSc1nc(CCc2ccccc2)c(C#N)c(=O)[nH]1` as the compound, how does the “activity change, negative = inhibition” value read?
Answer: -1.86%

Question: With `C[n+]1cccc(C(=O)O)c1` as the compound, how does the “activity change, negative = inhibition” value read?
Answer: 10.9%

Question: Which “activity change, negative = inhibition” value does the source give for `COc1ccc(C(CNC(=O)c2cccc(S(=O)(=O)Nc3ccc(Br)cc3)c2)N(C)C)cc1` (stereo not given) here?
Answer: -6.82%

Question: How did the “activity change, negative = inhibition” value turn out when `CC(=O)OCC(=O)C1(O)CCC2C3CC(C)C4=CC(=O)CCC4(C)C3C(O)CC21C` (stereo not given) was run?
Answer: -18.3%

Question: Which “activity change, negative = inhibition” value does the source give for `CC(NC(=O)c1ccccc1)C(=O)OCC(=O)Nc1cccc(S(=O)(=O)N2CCCC2)c1` (stereo not given) here?
Answer: 4.12%

Question: Which “activity change, negative = inhibition” value does the source give for `CC(=O)c1cccc(-c2ccc(CN3C(CC(C)C)C(=O)N(Cc4cn(CC5CCCCC5)nn4)CCS3(=O)=O)cc2)c1` (stereo not given) here?
Answer: 5.63%

Question: `COC(=O)C1=C(C)N(c2ccc(Br)cc2)C(=O)/C1=C\c1ccco1` was tested. Which “activity change, negative = inhibition” value did it give?
Answer: -5.05%

Question: `CC(NC(=O)c1ccccc1)C(=O)Nc1ccccc1` (stereo not given) was tested. Which “activity change, negative = inhibition” value did it give?
Answer: 2.79%

Question: Which “activity change, negative = inhibition” value does the source give for `CCC(=O)N1CCc2cc(Br)c(S(=O)(=O)NCCN3CCCCC3CC)cc21` (stereo not given) here?
Answer: -5.08%

Question: For `O=c1oc2ccccc2c(=O)c2ccccc12`, which “activity change, negative = inhibition” value is on record?
Answer: -1.68%

Question: For `CCC(C)C1(C2CCCC2)NC(=O)NC1=O` (stereo not given), which “activity change, negative = inhibition” value is on record?
Answer: -4.04%

Question: How did the “activity change, negative = inhibition” value turn out when `CN(C)CCNC(=O)c1ccc(Cl)c2cc3ccccc3nc12` was run?
Answer: -25.3%

Question: How did the “activity change, negative = inhibition” value turn out when `COCCNc1ncnc2c1nc1n2CCCC1` was run?
Answer: 11.7%

Question: `Cc1nc2ccccc2nc(=O)c1NNc1ccc([N+](=O)[O-])cc1` was tested. Which Potency did it give?
Answer: 14.6 µM [inconclusive] (active)

Question: For `CC(=O)Oc1ccc2c(C)c(CC(C)O)c(=O)oc2c1` (stereo not given), which Potency is on record?
Answer: 9.2 µM [inconclusive] (active)

Question: With `Cc1nc(N)nc(SCc2ccc([N+](=O)[O-])cc2)c1N` as the compound, how does the “activity change, negative = inhibition” value read?
Answer: -1.08%

Question: `CC(C)(C)c1nnc2sc(SCC(O)=C(C#N)c3nc4ccccc4[nH]3)nn2c1=O` was tested. Which “activity change, negative = inhibition” value did it give?
Answer: -17.3%

Question: For `Oc1cccc(CCc2ccccn2)c1`, which “activity change, negative = inhibition” value is on record?
Answer: 2.99%

Question: Which “activity change, negative = inhibition” value does the source give for `COC[C@@H]1NS(=O)(=O)c2ccc(Br)cc2O[C@H]1c1ccccc1` here?
Answer: 6.09%

Question: With `c1ccc2c(c1)OC1OC2Oc2ccccc21` as the compound, how does the “activity change, negative = inhibition” value read?
Answer: 1.32%

Question: How did the “activity change, negative = inhibition” value turn out when `COc1ccccc1N(CC(=O)Nc1c(C)n(C)n(-c2ccccc2)c1=O)S(=O)(=O)c1ccccc1` was run?
Answer: 15.2%

Question: With `Cc1nc(N)nc(Cl)c1CCC1OCCO1` as the compound, how does the “activity change, negative = inhibition” value read?
Answer: 18.9%

Question: Which “activity change, negative = inhibition” value does the source give for `CN(O)C(=S)c1ccccc1` here?
Answer: 16.2%

Question: For `O=C(/C=C/Nc1ccc(S(=O)(=O)Nc2cnc3ccccc3n2)cc1)c1cccnc1`, which Potency is on record?
Answer: 3.26 µM [inconclusive] (active)

Question: For `COC1=CC(=O)OC(C)(c2ccccc2)C1` (stereo not given), which “activity change, negative = inhibition” value is on record?
Answer: -0.43%

Question: Which Potency does the source give for `COCCNc1nc2nonc2nc1N1CCCC1c1nccs1` (stereo not given) here?
Answer: 18.4 µM [inconclusive] (active)

Question: How did the “activity change, negative = inhibition” value turn out when `OCCN1CCN(CCO)C1=S` was run?
Answer: -2.38%
